Measurements from PubChem BioAssay (NCI).
This is part of a sample that, as a whole, favours compounds with a hit. Of some 83,000 tested, about 20% had one in any assay.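 Percent growth is the endpoint: 0 to 100 indicates growth inhibition (40 means 60% inhibition), 0 means no net growth, and negative values indicate cell death.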 Active and inactive are the calls of the source. How the source made its calls: active means growth percent below 10; inactive means the rest.

Test system: UACC-257 melanoma
Test: NCI-60 one-dose screen, 48 h (100 = growth as untreated, 0 = no growth, -100 = all killed)
Conditions: 10 µM

SMILES	growth
CC(=O)OC1CC2C(C)(C)OC3CC(=O)OCC32C2CCC3(C)C(=CCC3c3ccoc3)C12C (stereo unspecified)	72.7% (inactive)
CCC(O)CC(CC)CO (stereo unspecified)	110% (inactive)
CC(=Nc1ccccc1)C1=C(O)C(Cc2cccc(F)c2)NC1=O (stereo unspecified)	40.6% (inactive)
Cc1c(O)cccc1O	108% (inactive)
CC1CCCCN1C(=S)Nc1ccc(S(=O)(=O)N2CCCCC2)cc1 (stereo unspecified)	105% (inactive)
C=C1CC/C=C(\C)C(=O)C[C@@H]2[C@@H]1CC2(C)C	111% (inactive)
N#C/C(=C\c1cc(O)c(O)c(O)c1)C(N)=O	105% (inactive)
C#CCSc1nnnn1-c1ccc(Br)c(C)c1	83.5% (inactive)
Brc1cnc2ccccc2c1	103% (inactive)
O=C1C=C(O)C(=O)C=C1O	107% (inactive)
COC(=O)Nc1nc2ccc(C(=O)c3ccc(F)cc3)cc2[nH]1	-2.09% (active)
CCOC(=O)C1=C(C)NC(=O)NC1c1cccs1 (stereo unspecified)	102% (inactive)
CCOC(=O)Nc1cc2c(c(N)n1)N=C(c1ccccc1)CO2	86.4% (inactive)
COC(=O)c1cccnc1	90.4% (inactive)
O=[N+]([O-])c1cccc(C(F)(F)F)c1	97.3% (inactive)
CC(=O)Cc1ccc(-c2ccccc2)cc1	98.8% (inactive)
Cc1ccc(C(=O)NC2c3ccccc3Oc3ccccc32)cc1	57.7% (inactive)
CC1(c2ccccc2)NC(=O)NC1=O (stereo unspecified)	84.5% (inactive)
COc1cc2c3c(n(C)c(=O)c2cc1OC)-c1cc2c(cc1C3=O)OCO2	78.2% (inactive)

SMILES	growth
O=[N+]([O-])c1ccc(-c2ncc(-c3ccc(Br)cc3)o2)cc1	74.1% (inactive)
CCNCCCCNCCCCNCCCCNCCCCNCC	30.7% (inactive)
CC1=CC(C)(C)NC(=S)N1c1ccc(S(=O)(=O)O)c2cccc(S(=O)(=O)O)c12	112% (inactive)
O=c1[nH]cc(Cl)cc1O	92.3% (inactive)
CC(C)=NNc1ccc([N+](=O)[O-])cc1[N+](=O)[O-]	101% (inactive)
CC1CC(O)CC(C)(C)C1 (stereo unspecified)	97.8% (inactive)
CCOC(=O)CNN	97% (inactive)
CCOC(=O)c1ccc(NC(=S)P(=O)(c2ccccc2)c2ccccc2)cc1	108% (inactive)
O=C(Nc1cccc(NC(=O)Nc2cc(C(F)(F)F)ccc2Cl)c1)Nc1cc(C(F)(F)F)ccc1Cl	-4.1% (active)
COc1cc(-c2ccc(NC(=O)NC3CC3)c(OC)c2)ccc1NC(=O)NC1CC1	26.5% (inactive)
Oc1ccc2c(c1)OCC1(O)Cc3cc(O)c(O)cc3C21 (stereo unspecified)	96.6% (inactive)
COc1ccc(Oc2c(I)cc(CC(NC(C)=O)C(=O)O)cc2I)cc1 (stereo unspecified)	83.8% (inactive)
CCCCC/C=N/Nc1nc(C)cc(=O)[nH]1	93.1% (inactive)
CN(C)C(C)(C)CC(C)(C)C	117% (inactive)
CN(C)C(=O)Oc1cccc([N+](C)(C)C)c1	97.8% (inactive)
CC12CC3CC1C(C(=O)O2)C3C(=O)O (stereo unspecified)	92.1% (inactive)
CCN(CC)c1ccc2nc3ccc(=[N+](CC)CC)cc-3oc2c1	-55.8% (active)
O=C(NC1CCCCC1)OCc1c(COC(=O)NC2CCCCC2)c(-c2ccc(Cl)c(Cl)c2)n2c1CCC2	66.2% (inactive)
N#CCCN(CCCN1CCOCC1)CN1C(=O)c2ccccc2C1=O	107% (inactive)

Test system: M14 melanoma
Test: as above
Conditions: 10 µM

SMILES	growth
CC(=O)OC1CC2C(C)(C)OC3CC(=O)OCC32C2CCC3(C)C(=CCC3c3ccoc3)C12C (stereo unspecified)	115% (inactive)
CCC(O)CC(CC)CO (stereo unspecified)	102% (inactive)
CC(=Nc1ccccc1)C1=C(O)C(Cc2cccc(F)c2)NC1=O (stereo unspecified)	7.5% (active)
Cc1c(O)cccc1O	105% (inactive)
CC1CCCCN1C(=S)Nc1ccc(S(=O)(=O)N2CCCCC2)cc1 (stereo unspecified)	89.2% (inactive)
C=C1CC/C=C(\C)C(=O)C[C@@H]2[C@@H]1CC2(C)C	98.3% (inactive)
N#C/C(=C\c1cc(O)c(O)c(O)c1)C(N)=O	92.2% (inactive)
C#CCSc1nnnn1-c1ccc(Br)c(C)c1	94.8% (inactive)
Brc1cnc2ccccc2c1	97.7% (inactive)
O=C1C=C(O)C(=O)C=C1O	104% (inactive)
COC(=O)Nc1nc2ccc(C(=O)c3ccc(F)cc3)cc2[nH]1	15.6% (inactive)
CCOC(=O)C1=C(C)NC(=O)NC1c1cccs1 (stereo unspecified)	111% (inactive)
CCOC(=O)Nc1cc2c(c(N)n1)N=C(c1ccccc1)CO2	15.4% (inactive)
COC(=O)c1cccnc1	93.9% (inactive)
O=[N+]([O-])c1cccc(C(F)(F)F)c1	97.9% (inactive)
CC(=O)Cc1ccc(-c2ccccc2)cc1	109% (inactive)
Cc1ccc(C(=O)NC2c3ccccc3Oc3ccccc32)cc1	36% (inactive)
CC1(c2ccccc2)NC(=O)NC1=O (stereo unspecified)	121% (inactive)
COc1cc2c3c(n(C)c(=O)c2cc1OC)-c1cc2c(cc1C3=O)OCO2	63% (inactive)

SMILES	growth
O=[N+]([O-])c1ccc(-c2ncc(-c3ccc(Br)cc3)o2)cc1	109% (inactive)
CCNCCCCNCCCCNCCCCNCCCCNCC	66.9% (inactive)
CC1=CC(C)(C)NC(=S)N1c1ccc(S(=O)(=O)O)c2cccc(S(=O)(=O)O)c12	107% (inactive)
O=c1[nH]cc(Cl)cc1O	86.6% (inactive)
CC(C)=NNc1ccc([N+](=O)[O-])cc1[N+](=O)[O-]	74.3% (inactive)
CC1CC(O)CC(C)(C)C1 (stereo unspecified)	108% (inactive)
CCOC(=O)CNN	107% (inactive)
CCOC(=O)c1ccc(NC(=S)P(=O)(c2ccccc2)c2ccccc2)cc1	97.7% (inactive)
O=C(Nc1cccc(NC(=O)Nc2cc(C(F)(F)F)ccc2Cl)c1)Nc1cc(C(F)(F)F)ccc1Cl	21.6% (inactive)
COc1cc(-c2ccc(NC(=O)NC3CC3)c(OC)c2)ccc1NC(=O)NC1CC1	75.7% (inactive)
Oc1ccc2c(c1)OCC1(O)Cc3cc(O)c(O)cc3C21 (stereo unspecified)	90.6% (inactive)
COc1ccc(Oc2c(I)cc(CC(NC(C)=O)C(=O)O)cc2I)cc1 (stereo unspecified)	80.8% (inactive)
CCCCC/C=N/Nc1nc(C)cc(=O)[nH]1	106% (inactive)
CN(C)C(C)(C)CC(C)(C)C	105% (inactive)
CN(C)C(=O)Oc1cccc([N+](C)(C)C)c1	126% (inactive)
CC12CC3CC1C(C(=O)O2)C3C(=O)O (stereo unspecified)	117% (inactive)
CCN(CC)c1ccc2nc3ccc(=[N+](CC)CC)cc-3oc2c1	-34.1% (active)
O=C(NC1CCCCC1)OCc1c(COC(=O)NC2CCCCC2)c(-c2ccc(Cl)c(Cl)c2)n2c1CCC2	21.6% (inactive)
N#CCCN(CCCN1CCOCC1)CN1C(=O)c2ccccc2C1=O	125% (inactive)
